# From PubChem BioAssay (EPA / NIEHS)
# Results filed as inconclusive are left out. Activity calls are given as the source filed them. Rule for the calls: active = hit-call score of the fitted dose curve at least 0.9, where 1 is the maximum; inconclusive = response in the unintended direction; inactive = score below 0.9.
# Experiment: Tanguay_ZF_120hpf_SNOU_legacy: (Legacy) Oregon State University Tanguay Lab 120 Hour Post-fertilization zebrafish Assay for Snout Malformation (AID 2283637)
# Description: Tanguay_ZF_120hpf_legacy is a whole embryo, multiplexed endpoint assay using zebrafish larvae exposed for 120 hours post fertilization on a 96-well plate.Tanguay_ZF_120hpf_SNOU_legacy is one of one assay component(s) measured or calculated from the Tanguay_ZF_120hpf_legacy assay. It is designed to make measurements of zebrafish development as detected with brightfield microscopy of developing zebrafish embryos.Data from the assay component Tanguay_ZF_120hpf_SNOU_legacy was analyzed into 1 assay endpoints. This assay endpoint, Tanguay_ZF_120hpf_SNOU_legacy, was analyzed in the positive analysis fitting direction relative to DMSO as the negative control and baseline of activity. Using a type of morphology reporter, gain-of-signal activity can be used to understand changes in developmentals as they relate to the whole embryo. To generalize the intended target to other relatable targets, this assay endpoint is annotated to the zebrafish development intended target family, where the subfamily is embryonic snout morphogenesis.
# Zebrafish husbandry: Tropical 5D wild-type adult zebrafish were housed in at an approximate density of 1000 per 100 gallon tank at the Sinnhuber Aquatic Research Laboratory, Oregon State University, Corvallis, OR. Each tank was kept at standard laboratory conditions of 28C on a 14-h light/10-h dark photoperiod in fish water consisting of reverse osmosis water supplemented with a commercially available salt (Instant Ocean). Spawning funnels were placed into the tanks the night prior, and embryos were collected and staged. To increase bioavailability, the chorion was enzymatically removed using pronase (63.6mg/ml, >/= 3.5U/mg, Sigma-Aldrich: P5147) at 4 hours post fertilization (hpf) using a custom automated dechorionator.Chemical exposures: Six hpf dechorionated embryos were placed 1 embryo per well in a 96-well plate prefilled with 90 ul of EM using automated embryo placement systems (AEPS). Ten microliters of each row of dilution plate 2 was added to 2 exposure plates. The final DMSO concentration used was 0.64% (vol/vol). Thirty-two embryos were also exposed to 5uM trimethyltin chloride (positive control). Plates were sealed to prevent evaporation and foil covered to reduce light exposure and kept in a 28C incubator. Embryos were statically exposed until 120 hpf. At 24 hpf, embryos were assessed for photomotor response using a custom photomotor response analysis tool (PRAT) and for developmental toxicity endpoints (MO24: mortality at 24 hpf, DP: developmental progression, SM: spontaneous movement, and NC: notochord distortion). At 120 hpf, locomotor activity was measured using Viewpoint Zebralab and assessed for 18 endpoints. Zebrafish acquisition and analysis program (ZAAP), a custom program designed to inventory, acquire, and manage zebrafish data, was used to collect developmental endpoints as either present or absent (i.e., binary responses were recorded). If mortality occurred for an embryo (at either 24 or 120 hpf), the non-mortality endpoints were not measured.
row,SMILES,outcome
1,N#Cc1cccnc1,inactive
2,OCCN(CCO)CCO,inactive
3,O=C(O)C1(c2ccc3c(c2)OC[C@H](Cc2ccc(-c4ccccc4)cc2)[C@H]3O)CCCC1,inactive
4,Clc1cccc(Cl)c1,inactive
5,CN(C)C(=S)S,inactive
6,CC(C)(C)c1ccccc1O,inactive
7,Clc1cccc(Cl)c1Cl,inactive
8,Oc1c(Cl)cc(Cl)cc1Cl,inactive
9,Oc1cc(Cl)c(Cl)cc1Cl,inactive
10,O=C(N[C@H]1CN2CCC1CC2)c1ccc2c(c1)OCCO2,inactive
11,Cc1cc(C)cc(C)c1,inactive
12,COc1ccccc1N,inactive
13,CC(C)O.CC(C)O.OCCN(CCO)CCO.OCCN(CCO)CCO.[Ti],inactive
